CD40 NFkB inh – CD40 pathway inhibition in BL2 cells. BL2 NF-kB luciferase reporter, CD40L-induced, 4 h. inhibition, % at 10 µM. actives 0.94% (n = 83,000);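 active means mean inhibition of at least 50% with a set share of replicates also reaching that level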;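 further: 0% = neutral control wells and 100% = IKK inhibitor VII at 50 µM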
Numbers without * were called inactive; ! = a repeat was not active; [ ] = dose if it differs, or a comment. The full list was thinned out, with hits kept by preference.

SMILES	CD40 NFkB inh
C[C@]12CC[C@H](O)C[C@@H]1CC[C@H]1[C@H]3CCC(=O)[C@@]3(C)CC[C@@H]12	2
CS(=O)(=O)N1C[C@@H]2C(c3ccccc3)[C@H](C1)N2CC1CC1 (some centres undefined)	-6
C/C=C/c1ccc(C2[C@@H]3CN(C(=O)c4cnccn4)C[C@H]2N3)cc1 (some centres undefined)	0
N#Cc1ccc(-c2ccc([C@H]3[C@H]4CN(C(=O)Cc5ccccc5)CCCCN4[C@H]3CO)cc2)cc1	1[25 µM]
C=CCN1CCC23c4c5ccc(O)c4OC2/C(=N\NC(=O)c2ccccc2)CCC3(O)C1C5 (centres undefined)	-12[25 µM]
CN1[C@@H]2CN(S(C)(=O)=O)C[C@H]1C2c1ccc(Br)cc1 (some centres undefined)	28*!
Clc1ccc(CSC(Cn2ccnc2)c2ccc(Cl)cc2Cl)cc1 (centres undefined)	49*
CC(C)(C)n1cc(C(=O)c2ccc3ccccc3c2O)cn1	54*
CC(=O)N1C[C@@H]2C(c3ccc(Br)cc3)[C@H](C1)N2CC1CC1 (some centres undefined)	7
C[C@]12CC[C@H](O)C[C@H]1CC[C@@H]1[C@@H]2CC[C@]2(C)[C@@H](c3ccc(=O)oc3)CC[C@]12O	58*[25 µM]
CC(C)NC(=O)N1[C@@H]2Cn3c(ccc(-c4cccc(C(=O)N(C)C)c4)c3=O)[C@H]1[C@@H](C(=O)O)[C@@H]2CO	4[25 µM]
CS(=O)(=O)N1C[C@@H]2C(c3ccc(Br)cc3)[C@H](C1)N2CC1CC1 (some centres undefined)	3
CC(=O)OC1CC2(O)C3CCC4CC(O)CCC4(C)C3CCC2(C)C1C1=CC(=O)OC1 (centres undefined)	75*
CC(C)NC(=O)N1C[C@@H]2C(c3ccc(Br)cc3)[C@H](C1)N2CC1CC1 (some centres undefined)	18
C[C@H](CO)N1C[C@H](C)[C@H](CN(C)C(=O)Oc2cccc3ccccc23)OCc2cn(nn2)CCCC1=O	3[25 µM]
C=CCN1C[C@H](C)N([C@H](c2ccc(C(=O)N(CC)CC)cc2)c2cccc(O)c2)C[C@H]1C	-1[25 µM]
O=C1CNC[C@H]2[C@@H](c3ccc(Br)cc3)[C@H](CO)N12	-3[25 µM]
O=C1/C(=C/c2ccccc2)C[C@@]2(O)C3Cc4ccc(O)c5c4[C@@]2(CCN3CC2CC2)[C@H]1O5	85*[25 µM]
C=CCN1[C@@H]2CN(C(C)=O)C[C@H]1C2c1ccccc1 (some centres undefined)	-6
COC(=O)[C@@H]1[C@@H](CO)[C@@H]2Cn3c(ccc(-c4cccnc4)c3=O)[C@H]1N2S(=O)(=O)c1ccccc1C	2[25 µM]
O=C(Cc1ccccn1)N1CCCCN2[C@H](CO)[C@H](c3ccc(Br)cc3)[C@@H]2C1	3[25 µM]
O=C1CC[C@@]2(O)[C@H]3Cc4ccc(O)c5c4[C@@]2(CCN3CC2CC2)[C@H]1O5	-6
c1ccc(Cn2ccnc2)cc1	1
CN(C)CC#Cc1ccc([C@@H]2[C@H](CO)N3CCCCN(C(=O)Cc4ccccn4)C[C@@H]23)cc1	-7[25 µM]
C=CCN1[C@@H]2CN(CC(F)(F)F)C[C@H]1C2c1ccc(Br)cc1 (some centres undefined)	-7
SMILES	CD40 NFkB inh
CN1[C@@H]2c3cccc(=O)n3C[C@H]1[C@H](CO)[C@H]2C(=O)NCC1CC1	15
O=C(Cc1cccnc1)N1CCCCN2[C@H](CO)[C@H](c3ccc(C#CC4(O)CCCC4)cc3)[C@H]2C1	6[25 µM]
CCOC(=O)c1ncn2c1C1CCCN1C(=O)c1cc(OC)ccc1-2 (centres undefined)	4[25 µM]
CC(C)NC(=O)N1C[C@@H]2C(c3ccc(Br)cc3)[C@H](C1)N2C (some centres undefined)	-4
Cc1ccc(OC(=O)N(C)C[C@H]2OCc3ccccc3-c3c(n(C)c4ccccc34)C(=O)N([C@@H](C)CO)C[C@@H]2C)cc1	31[25 µM]
O=C(O)[C@H]1[C@H](CO)[C@H]2Cn3c(ccc(-c4ccc(F)cc4)c3=O)[C@@H]1N2CC1CCCC1	7
CN1[C@@H]2CN(S(C)(=O)=O)C[C@H]1C2c1ccccc1 (some centres undefined)	4
C=CCN1[C@@H]2CN(C(C)=O)C[C@H]1C2c1ccc(Br)cc1 (some centres undefined)	11
CN1CCC2(c3cccc(O)c3)Cc3nc4ccccc4cc3CC2C1 (centres undefined)	3[25 µM]
Oc1ccc2c3c1OC1c4[nH]c5ccccc5c4CC4(O)C(C2)N(CC2CC2)CCC314 (centres undefined)	-18[25 µM]
CC1=CC2OC3CC4OC(=O)C=CC=CC(C(C)O)OCC(O)C5(C)OC5C(=O)OCC2(CC1O)C4(C)C31CO1 (centres undefined)	86*
CS(=O)(=O)N1C[C@@H]2N[C@H](C1)C2c1ccc(Br)cc1 (some centres undefined)	-4
C=CCN1CCC23c4c5ccc(O)c4OC2C(=O)CCC3(O)C1C5 (centres undefined)	-4[25 µM]
CS(=O)(=O)N1CC2NC(C1)C2c1ccc(Br)cc1 (centres undefined)	-5
